# In PubChem BioAssay (Tox21):
# Values without a mark were called inactive. Results filed as inconclusive are left out. Entries that show only a call come without a potency. Activity calls are given as the source filed them. Unless noted, the call rests on the fitted dose curve.
# How the values were obtained:
# [1] = Nuclear factor erythroid 2-related factor 2/antioxidant responsive element (Nrf2/ARE) small molecule agonists: qHTS cell viability counter screen in human keratinocytes (AID 1919968; active means well fitted curve in the direction sought with a large enough effect in the repeat runs; an effect the other way counts as inactive or inconclusive; further: nearly all actives have a fitted effect of over 55% in size)
# Method in brief: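 HaCaT ARE reporter line, 1,500 cells/well; 5 h settle, 37 C/5% CO2; cpd in DMSO pinned; 23 h exposure; CellTiter-Fluor, 1 h; fluorescence.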
# [2] = Nuclear factor erythroid 2-related factor 2/antioxidant responsive element (Nrf2/ARE) small molecule agonists: luciferase reporter gene qHTS assay in human keratinocytes (AID 1919969); further: nearly all actives have a fitted effect of over 35% in size
# [3] = molecular target: Gonadotropin-releasing hormone receptor (Homo sapiens) (UniProt P30968); assay: Human gonadotropin-releasing hormone receptor (GnRHR) small molecule agonists, calcium flux assay in GnRHR-HEK293 cells (AID 1920063); further: nearly all actives have a fitted effect of over 35% in size
# Sequence of Gonadotropin-releasing hormone receptor (Homo sapiens) (P30968 whole entry, looked up): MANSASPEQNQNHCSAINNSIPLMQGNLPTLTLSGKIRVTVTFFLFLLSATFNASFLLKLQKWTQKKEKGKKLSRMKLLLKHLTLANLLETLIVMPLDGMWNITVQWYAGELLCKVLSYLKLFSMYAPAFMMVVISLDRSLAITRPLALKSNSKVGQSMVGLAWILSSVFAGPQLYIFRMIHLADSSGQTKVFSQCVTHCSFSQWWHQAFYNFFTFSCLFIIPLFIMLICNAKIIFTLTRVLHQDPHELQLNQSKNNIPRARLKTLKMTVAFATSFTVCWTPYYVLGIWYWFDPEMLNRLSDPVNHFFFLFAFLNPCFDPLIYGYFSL
# Method in brief: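 GnRHR-HEK293, 1500 cells/well, 18 h 37 C/5% CO2; Ca dye 1 h 37 C; cpd pinned (DMSO), agonist mode; kinetic FL 480/540, 3 min, 1 s reads; 15 conc, n=3.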
# [4] = molecular target: KiSS-1 receptor (Homo sapiens) (UniProt Q969F8); assay: Human kisspeptin (KISS1R) small molecule agonists, calcium flux assay in KISS1R-HEK293 cells (AID 1920064; active means well fitted curve in the direction sought with a large enough effect in the repeat runs; an effect the other way counts as inactive or inconclusive)
# Sequence of KiSS-1 receptor (Homo sapiens) (Q969F8 whole entry, looked up): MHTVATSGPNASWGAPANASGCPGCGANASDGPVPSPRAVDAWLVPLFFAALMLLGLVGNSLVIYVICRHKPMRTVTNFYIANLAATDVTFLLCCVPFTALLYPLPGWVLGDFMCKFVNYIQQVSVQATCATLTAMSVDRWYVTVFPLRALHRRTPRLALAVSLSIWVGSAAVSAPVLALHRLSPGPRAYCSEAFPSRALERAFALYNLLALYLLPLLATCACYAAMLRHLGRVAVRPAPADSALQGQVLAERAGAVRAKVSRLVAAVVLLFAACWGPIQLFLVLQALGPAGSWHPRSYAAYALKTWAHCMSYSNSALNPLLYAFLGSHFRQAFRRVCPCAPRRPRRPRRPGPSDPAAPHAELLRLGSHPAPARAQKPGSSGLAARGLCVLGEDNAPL
# Method in brief: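 Stable human KISS1R HEK293 line; 18 h plating, 37 C/5% CO2; calcium dye 1 h 37 C; compound pin transfer; kinetic fluorescence Ex/Em 480/540, 3 min.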
# [5] = G protein-coupled receptor (GPCR) small molecule agonists, calcium flux assay: HEK293 wild type cell line counter screen (AID 1920065)
# Method in brief: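 Kinetic fluorescence at Ex/Em 480/540, recorded every second over 3 min, served as the read-out after compound addition. Each compound was tested at 15 concentrations in triplicate on cells pre-loaded with calcium dye for 1 h.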
# [6] = p53 small molecule agonists, cell-based qHTS assay with human liver microsomes (AID 1963577);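 further: p53 response element beta-lactamase reporter cells with liver microsomes plus NADPH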
# Method in brief: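 Metabolically competent format: test substances, human liver microsomes and NADPH (both 0.5 mg/mL final) incubated with p53RE-bla cells 16 h at 37 C. Beta-lactamase reporter signal then quantified by fluorescence.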
# [7] = p53 small molecule agonists, cell-based qHTS assay with rat liver microsomes (AID 1963578)
# Method in brief: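 Each plate received p53RE-bla cells, then compound, then rat liver microsomes and NADPH (both 0.5 mg/mL final). Plates were held 16 h at 37 C, and beta-lactamase activity was detected with LiveBLAzer over 2 h.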
# [8] = p53 small molecule agonists, cell-based qHTS assay with rat liver microsomes: qHTS cell viability counter screen (AID 1963580); further: nearly all actives have a fitted effect of over 45% in size
# Method in brief: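 Viability is assessed in parallel with the p53 reporter read: HCT-116 p53RE-bla cells receive compounds plus rat microsomes and NADPH (0.5 mg/mL final apiece), incubate 16 h at 37 C, and then CellTiter-Glo luminescence is recorded.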
# [9] = p53 small molecule agonists, cell-based qHTS assay: qHTS cell viability counter screen (AID 1963581); further: nearly all actives have a fitted effect of over 45% in size
# Method in brief: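 HCT-116 p53RE-bla cells, 4,000/well, plated 5 h before compound pin transfer; 16 h at 37 C; bla substrate 2 h RT; then CellTiter-Glo, 30 min RT, luminescence.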
# [10] = p53 small molecule agonists, cell-based qHTS assay (AID 1963582; active means well fitted activation curve with a large enough effect in the signal ratio in the repeat runs, not every such curve was filed as active; the % refers to the signal ratio)
# Method in brief: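 Reporter line: p53RE-bla. Pre-incubation 5 h, 37 C, 5% CO2; compound (DMSO, pin tool) 16 h, 37 C; B/G FRET substrate 2 h RT; fluorescence intensity read.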
# [11] = cAMP Responsive Elements (CRE) small molecule agonists, cell-based qHTS assay (AID 1963590)
# Method in brief: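 HEK 293T CRE-bla, 2,000 cells/well, 18 h preincubation 37 C/5% CO2; cpds (DMSO) pinned, 3 h; LiveBLAzer B/G FRET substrate, 2 h RT.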
# [12] = cAMP Responsive Elements (CRE) small molecule antagonists, cell-based qHTS assay (AID 1963591; active means well fitted inhibition curve with a large enough effect in the signal ratio in the repeat runs, not every such curve was filed as active; the % refers to the signal ratio)
# Method in brief: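 Beta-lactamase reporter read by FRET substrate (LiveBLAzer B/G) after 2 h at room temperature. CRE-bla HEK293T cells had received compound plus 0.25 uM (final) NKH477 for 3 h at 37 °C.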
# [13] = molecular target: Beta-2 adrenergic receptor (Homo sapiens) (UniProt P07550); assay: Adrenergic beta2 receptor (ADRB2) small molecule antagonists, cell-based qHTS assay (AID 1963592); further: series mostly up to about 92 µM; nearly all actives have a fitted effect of over 50% in size
# Sequence of Beta-2 adrenergic receptor (Homo sapiens) (P07550 whole entry, looked up): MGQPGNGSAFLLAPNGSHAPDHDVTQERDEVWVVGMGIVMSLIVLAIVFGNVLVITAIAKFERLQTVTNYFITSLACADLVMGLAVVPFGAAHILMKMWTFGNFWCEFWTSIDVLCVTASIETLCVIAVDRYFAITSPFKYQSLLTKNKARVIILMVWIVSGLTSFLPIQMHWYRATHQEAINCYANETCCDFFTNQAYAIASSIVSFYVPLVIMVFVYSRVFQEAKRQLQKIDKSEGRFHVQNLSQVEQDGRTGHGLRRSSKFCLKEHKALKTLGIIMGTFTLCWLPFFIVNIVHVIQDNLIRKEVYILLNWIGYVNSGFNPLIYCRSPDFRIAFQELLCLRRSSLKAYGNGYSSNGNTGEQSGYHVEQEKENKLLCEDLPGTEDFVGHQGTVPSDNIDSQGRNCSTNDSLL
# Method in brief: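 Cells (CHO, stable ADRB2 overexpression) incubated 18-20hr at 37C; compounds added from DMSO; agonist mix (1nM isoproterenol, 100uM IBMX, 25uM Ro-20-1724) added; 0.5hr RT; d2-cAMP and anti-cAMP-cryptate added; 1hr RT; 665/615 nm read.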
# [14] = molecular target: D(2) dopamine receptor (Homo sapiens) (UniProt P14416); assay: Dopamine D2 receptor (DRD2) small molecule agonists, cell-based qHTS assay (AID 1963594); further: nearly all actives have a fitted effect of over 35% in size
# Sequence of D(2) dopamine receptor (Homo sapiens) (P14416 whole entry, looked up): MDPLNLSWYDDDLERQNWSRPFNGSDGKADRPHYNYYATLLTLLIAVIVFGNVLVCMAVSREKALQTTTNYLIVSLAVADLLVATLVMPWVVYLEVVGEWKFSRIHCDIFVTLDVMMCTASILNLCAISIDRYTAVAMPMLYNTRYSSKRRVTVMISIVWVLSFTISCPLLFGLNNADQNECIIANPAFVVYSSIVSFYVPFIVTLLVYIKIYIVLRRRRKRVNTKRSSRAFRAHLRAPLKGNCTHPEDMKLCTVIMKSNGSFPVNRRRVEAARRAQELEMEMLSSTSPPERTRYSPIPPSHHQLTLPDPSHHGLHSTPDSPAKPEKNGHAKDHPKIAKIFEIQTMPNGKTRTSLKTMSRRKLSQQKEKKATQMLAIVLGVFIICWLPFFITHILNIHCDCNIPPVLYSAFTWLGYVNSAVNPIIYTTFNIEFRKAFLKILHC
# Method in brief: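 HEK293 cells stably expressing human DRD2, pre-treated with PDE inhibitor Ro20-1724 (0.1 mM final) and compound 10 min at room temperature, then stimulated with NKH477 (200nM […]) for 30 min. cAMP read by HTRF (665/620 nm).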
# [15] = molecular target: D(2) dopamine receptor (Homo sapiens) (UniProt P14416); assay: Dopamine D2 receptor (DRD2) small molecule antagonists, cell-based qHTS assay (AID 1963595; active means well fitted inhibition curve with a large enough effect in the signal ratio in the repeat runs, with a control signal flat; the % refers to the signal ratio; further: potency means the concentration at half of the fitted maximal effect)
# Method in brief: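 Cells were plated and grown for 24 h at 37 °C. Ro20-1724 (0.1 mM final) went in first, then compound for 10 min. NKH477 (200 nM) with quinpirole (12 nM) followed for 30 min at RT, then HTRF detection reagents for 1 h.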
# [16] = molecular target: Beta-2 adrenergic receptor (Homo sapiens) (UniProt P07550); assay: Adrenergic beta2 receptor (ADRB2) small molecule agonists, cell-based qHTS assay (AID 1963593);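 further: CHO cells stably overexpressing human ADRB2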
# Method in brief: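 CHO cells stably over-expressing ADRB2 were plated overnight at 37C, then dosed with compounds plus a stimulation mix containing 100uM IBMX and 25uM Ro-20-1724 for 0.5hr at room temperature. cAMP was measured by HTRF competition, 1hr.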
# [17] = molecular target: Muscarinic acetylcholine receptor M1 (Homo sapiens) (UniProt P11229); assay: Cholinergic receptor muscarinic 1 (CHRM1) small molecule agonists, cell-based qHTS assay (AID 1963589); further: nearly all actives have a fitted effect of over 35% in size
# Sequence of Muscarinic acetylcholine receptor M1 (Homo sapiens) (P11229 whole entry, looked up): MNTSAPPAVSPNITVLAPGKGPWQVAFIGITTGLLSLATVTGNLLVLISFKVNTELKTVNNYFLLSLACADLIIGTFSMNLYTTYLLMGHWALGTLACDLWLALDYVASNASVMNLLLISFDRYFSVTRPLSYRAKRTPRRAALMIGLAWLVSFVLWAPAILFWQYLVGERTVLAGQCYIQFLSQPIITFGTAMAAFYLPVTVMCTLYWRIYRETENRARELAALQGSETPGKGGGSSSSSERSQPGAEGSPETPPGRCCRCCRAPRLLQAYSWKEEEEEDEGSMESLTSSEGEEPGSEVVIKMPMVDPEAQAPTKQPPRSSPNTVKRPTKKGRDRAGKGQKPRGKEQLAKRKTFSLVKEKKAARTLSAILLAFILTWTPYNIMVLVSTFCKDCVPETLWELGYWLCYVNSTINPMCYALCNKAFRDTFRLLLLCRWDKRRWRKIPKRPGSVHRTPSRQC
# Method in brief: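 Human M1 in stable CHO line; 18 h plating, 1 h dye load 37 C; cpd added (agonist mode); Ca2+ fluorescence kinetic read, 1 s intervals; 15 conc, 3 runs.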
# [18] = molecular target: 5-hydroxytryptamine receptor 2A (Homo sapiens) (UniProt P28223); assay: 5-hydroxytryptamine receptor 2A (HTR2A) small molecule agonists, cell-based qHTS assay (AID 1963587); further: nearly all actives have a fitted effect of over 30% in size
# Sequence of 5-hydroxytryptamine receptor 2A (Homo sapiens) (P28223 whole entry, looked up): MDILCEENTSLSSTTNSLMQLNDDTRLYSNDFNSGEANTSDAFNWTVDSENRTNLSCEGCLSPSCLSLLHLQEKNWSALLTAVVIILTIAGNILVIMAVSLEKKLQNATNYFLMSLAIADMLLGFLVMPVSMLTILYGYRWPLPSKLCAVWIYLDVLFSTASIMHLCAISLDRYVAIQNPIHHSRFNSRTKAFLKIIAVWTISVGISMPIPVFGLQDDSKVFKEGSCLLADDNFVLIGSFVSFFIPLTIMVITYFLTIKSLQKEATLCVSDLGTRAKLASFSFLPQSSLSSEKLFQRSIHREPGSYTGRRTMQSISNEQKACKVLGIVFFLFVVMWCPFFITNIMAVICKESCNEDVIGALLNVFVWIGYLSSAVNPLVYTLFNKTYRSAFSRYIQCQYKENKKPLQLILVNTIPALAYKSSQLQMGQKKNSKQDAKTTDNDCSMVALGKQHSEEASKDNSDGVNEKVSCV
# Method in brief: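 CHO cells stably expressing human HTR2A, plated 18 h, loaded with calcium dye 1 h at 37 C. Agonist mode: compounds added and intracellular calcium fluorescence recorded kinetically for 2 min at 1 sec intervals.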
# [19] = molecular target: Muscarinic acetylcholine receptor M1 (Homo sapiens) (UniProt P11229); assay: Cholinergic receptor muscarinic 1 (CHRM1) small molecule antagonists, cell-based qHTS assay (AID 1963588); further: nearly all actives have a fitted effect of over 40% in size
# Method in brief: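 CHRM1-CHO calcium-flux assay, antagonist mode. Cells were seeded 18 h, dye-loaded 1 h at 37 C and given compound for 5 min at RT, then acetylcholine was added at 50nM. FDSS fluorescence was read 3 min; 15 concentrations, three runs.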
# [20] = molecular target: 5-hydroxytryptamine receptor 2A (Homo sapiens) (UniProt P28223); assay: 5-hydroxytryptamine receptor 2A (HTR2A) small molecule antagonists, cell-based qHTS assay (AID 1963586); further: nearly all actives have a fitted effect of over 45% in size
# Method in brief: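 Antagonist-mode intracellular calcium assay: DOI (4 nM) added after 5 min compound pre-incubation at room temperature to dye-loaded HTR2A-CHO cells. Fluorescence followed for 3 min, sampled every second.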
structure (smiles),measurement,setting,value
O=P(O)(O)C(O)(Cc1cccnc1)P(=O)(O)O,Potency,[1],inactive
same,Potency,[2],inactive
same,Potency,[3],inactive
same,outcome,[4],inactive
same,outcome,[5],inactive
same,Potency,[6],inactive
same,Potency,[7],inactive
same,Potency,[8],inactive
same,Potency,[9],inactive
same,Potency,[10],inactive
same,Potency,[11],inactive
same,Potency,[12],inactive
same,Potency,[13],inactive
same,Potency,[14],inactive
same,Potency,[15],inactive
CCn1cc(C(=O)O)c(=O)c2cc(F)c(N3CCN(C)CC3)cc21,"activity change, negative = cytotoxicity",[1],14.8% [at 19 µM]
same,"activity, positive = activation",[2],-5.55% [at 19 µM]
same,activity change,[3],"-1.03% [at 11.8 µM, hits give high values]"
same,activation,[4],-0.924% [at 15.8 µM]
same,activation,[5],-0.469% [at 11.8 µM]
same,activation,[6],0.192% [at 13.5 µM]
same,activation,[7],-1.11% [at 13.6 µM]
same,"activity change, negative = cytotoxicity",[8],-0.739% [at 13.5 µM]
same,"activity change, negative = cytotoxicity",[9],-4.59% [at 13.5 µM]
same,activation,[10],-0.0544% [at 13.5 µM]
same,activation,[11],-2.07% [at 19 µM]
same,"activity change, negative = inhibition",[12],-14.3% [at 18.9 µM]
same,"activity change, negative = inhibition",[13],0.624% [at 19 µM]
same,Potency,[16],inactive
same,activation,[14],19.5% [at 19 µM]
same,"activity change, negative = inhibition",[15],4.28% [at 18.9 µM]
O=C(CCCN1CCC(O)(c2ccc(Br)cc2)CC1)c1ccc(F)cc1,Potency,[1],inactive
same,Potency,[2],inactive
same,Potency,[3],inactive
same,outcome,[4],inactive
same,outcome,[5],inactive
same,Potency,[6],inactive
same,Potency,[7],inactive
same,Potency,[8],inactive
same,Potency,[9],inactive
same,Potency,[10],inactive
same,Potency,[17],inactive
same,Potency,[11],inactive
same,Potency,[12],inactive
same,Potency,[14],inactive
same,Potency,[15],0.188 µM (active)
Cc1ncc([N+](=O)[O-])n1CC(C)O (configuration not stated),Potency,[1],inactive
same,Potency,[2],inactive
same,Potency,[3],inactive
same,outcome,[4],inactive
same,outcome,[5],inactive
same,Potency,[6],inactive
same,Potency,[7],inactive
same,Potency,[8],inactive
same,Potency,[9],inactive
same,Potency,[10],inactive
same,Potency,[11],inactive
same,Potency,[12],inactive
same,Potency,[13],inactive
same,Potency,[16],inactive
same,Potency,[14],inactive
same,Potency,[15],inactive
O=[N+]([O-])c1cccc(S(=O)(=O)NCCNS(=O)(=O)c2cccc([N+](=O)[O-])c2)c1,Potency,[1],inactive
same,Potency,[2],inactive
same,Potency,[3],inactive
same,outcome,[4],inactive
same,outcome,[5],inactive
same,Potency,[6],inactive
same,Potency,[7],inactive
same,Potency,[8],inactive
same,Potency,[9],inactive
same,Potency,[10],inactive
same,Potency,[18],inactive
same,Potency,[19],inactive
same,Potency,[17],inactive
same,Potency,[12],inactive
same,Potency,[13],inactive
same,Potency,[16],inactive
same,Potency,[14],inactive
COc1ccc(C(=O)Nc2nc3ccccc3c(NCc3ccccc3)c2C#N)cc1,Potency,[1],inactive
same,Potency,[2],inactive
same,Potency,[3],inactive
same,outcome,[4],inactive
same,outcome,[5],inactive
same,Potency,[6],inactive
same,Potency,[7],inactive
same,Potency,[8],inactive
same,Potency,[9],inactive
same,Potency,[10],inactive
same,Potency,[20],inactive
same,Potency,[18],inactive
same,Potency,[19],inactive
same,Potency,[17],inactive
same,Potency,[14],inactive
same,Potency,[15],inactive
CCOC(=O)C(=O)CCc1ccccc1,Potency,[1],inactive
same,Potency,[2],inactive
same,Potency,[3],inactive
same,outcome,[4],inactive
same,outcome,[5],inactive
same,Potency,[6],inactive
same,Potency,[7],inactive
same,Potency,[8],inactive
same,Potency,[9],inactive
same,Potency,[10],inactive
same,Potency,[20],inactive
same,Potency,[18],inactive
same,Potency,[17],inactive
same,Potency,[12],inactive
same,Potency,[13],inactive
same,Potency,[14],inactive
same,Potency,[15],inactive
